CHX counter: affects cycloheximide protein synthesis inhibition readout, counter-screen. cell reporter, cycloheximide protein synthesis inhibition counterscreen. max response, %. actives 12% (n = 300,000); in the data active means max response mostly above about 13%, no sharp cut-off; inactive means mostly below about 14%; further: read at 38.3 µM for the half of the compounds with a filed dose
Shiga inhibitor: inhibitors of Shiga toxin in Vero cells. Vero cells, Shiga toxin protein synthesis inhibition reporter. inhibition, % at 38.7 µM. actives 9.2% (n = 290,000). AID 2315; in the data active means inhibition mostly above about 28%, no sharp cut-off; inactive means mostly below about 43%
SARS PLP yeast: inhibitors of SARS-CoV papain-like protease in yeast | AID 485353 | S. cerevisiae expressing SARS-CoV PLpro, growth rescue | Potency, µM (series often up to 32.9 µM), hits mostly activators | actives 0.19% (n = 330,000); calls by dose curve; further: nearly all actives have a fitted effect of over 55% in size
TbPYK inhibitor: blocks Trypanosoma brucei pyruvate kinase | actives 0.12% (n = 410,000) | Q57TT1 | Potency, µM (top dose mostly 76.8 µM), most hits filed as inhibitors | TbPYK enzyme, Kinase-Glo Plus ATP luminescence, 45 min; further: nearly all actives have a fitted effect of over 50% in size
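Enzyme and substrate buffer are dispensed first and compound is pin-transferred. ADP at 130 uM final then starts the reaction, which runs 45 min at room temperature. Detection reagent is added for 10 min before luminescence is imaged.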
NS1 function inh: influenza NS1 inhibition; AID 2326; actives 0.4% (n = 270,000); Potency, µM (doses to about 46.1 µM); calls by dose curve; further: actives are rising curves; nearly all actives have a fitted effect of over 50% in size
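Compounds were scored for reversing the slow growth caused by influenza A NS1 in S. cerevisiae, measured by optical density at 600 nm. Assay medium contained 2% galactose at pH 6.0; NS1-free yeast of the same strain were the positive control.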
LmPK inh: inhibitors of Leishmania mexicana pyruvate kinase; actives 0.37% (n = 290,000); purified LmPK, Kinase-Glo ATP luminescence, 1 h; Potency, µM (top dose mostly 57.5 µM), actives largely listed as inhibitors
Target sequence (Q27686 whole entry, looked up): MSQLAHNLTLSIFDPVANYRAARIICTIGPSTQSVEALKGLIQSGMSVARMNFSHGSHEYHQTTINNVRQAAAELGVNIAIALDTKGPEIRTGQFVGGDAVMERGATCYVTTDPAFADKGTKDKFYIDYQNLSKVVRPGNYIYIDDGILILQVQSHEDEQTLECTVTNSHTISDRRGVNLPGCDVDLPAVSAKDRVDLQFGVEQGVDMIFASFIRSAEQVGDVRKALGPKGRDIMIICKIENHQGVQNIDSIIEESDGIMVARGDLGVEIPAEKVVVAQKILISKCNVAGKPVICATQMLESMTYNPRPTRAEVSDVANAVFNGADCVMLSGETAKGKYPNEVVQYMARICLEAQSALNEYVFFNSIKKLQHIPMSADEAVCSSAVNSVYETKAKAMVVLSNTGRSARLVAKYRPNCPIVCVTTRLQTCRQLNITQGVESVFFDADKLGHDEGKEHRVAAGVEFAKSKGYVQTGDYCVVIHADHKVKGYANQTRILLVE
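In 50 mM imidazole pH 7.2 with 7 mM MgCl2, LmPK (0.1 nM) turned over PEP (0.5 mM) and ADP (0.1 mM) for 1 h at room temperature. Luciferase read-out of ATP.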
Each line names hits and unclear results; the compound was inactive in the other large screens. The sample as a whole holds a higher share of hits than the screen did. Unless noted, the call rests on the fitted dose curve; in most records, active means well fitted curve in the direction sought with a large enough effect; inconclusive means small, poorly fitted or top-dose-only effect, or another doubt; inactive means no such curve, though single readings can be large; an effect the other way counts as inactive or inconclusive.

O=C(Cc1csc(-c2ccccc2)n1)NCc1cccs1	CHX counter 24.5, Shiga inhibitor 36.9 (no result: NS1 function inh)
COc1ccc(NC(=O)/C=C/c2ccc(Cl)cc2)cc1	none (no result: CHX counter, Shiga inhibitor, SARS PLP yeast, TbPYK inhibitor, LmPK inh)
O=C(NCc1ccco1)c1cc2ccc(O)cc2oc1=O	TbPYK inhibitor inconclusive, LmPK inh 14µM
Cc1cc(C(=O)Nc2cnn(Cc3ccc(Cl)cc3Cl)c2)no1	CHX counter 15, Shiga inhibitor 35
COc1cccc(Oc2nnnn2-c2ccccc2)c1	CHX counter 33 (no result: TbPYK inhibitor)
CCOc1ccccc1C(=O)N1CCc2cc(OC)c(OC)cc2C1COc1ccc2c(C)cc(=O)oc2c1 (configuration not stated)	none (no result: CHX counter, Shiga inhibitor, SARS PLP yeast, NS1 function inh, LmPK inh)
COc1ccc(-n2ncc3c2CC(C)(C)CC3NC(=O)C2CCN(C(C)=O)CC2)cc1 (configuration not stated)	CHX counter 19, Shiga inhibitor 23
COC(=O)c1sc(NC(=O)COc2ccccc2)nc1C	CHX counter 23.0
O=C1[C@@H]2Cc3c([nH]c4ccccc34)CN2C(=O)CN1CCCCCO	none
Cc1cc(C)c(C(=O)NCC(=O)c2ccccc2)c(C)c1	none (no result: CHX counter, Shiga inhibitor, SARS PLP yeast, NS1 function inh, LmPK inh)
O=C(N/N=C\c1cc2c(cc1Cl)OCO2)c1cccnc1	none
C(=N\c1nc2ccccc2[nH]1)/c1cccs1	LmPK inh 14.1µM
O=C(N/N=C/c1cc(Cl)ccc1O)c1ccccc1Br	CHX counter 40, Shiga inhibitor 27 (no result: NS1 function inh)
O=C(COc1ccccc1)Nc1ccc(-c2nnc(-c3ccco3)o2)cc1	none
O=C(Nc1ccc(Br)cc1F)c1ccc2nsnc2c1	CHX counter 33, Shiga inhibitor 62, TbPYK inhibitor inconclusive
O=C(NCc1ccc2c(c1)OCO2)c1ccc2c(c1)OCCO2	Shiga inhibitor 18
Cc1ccc(/C=N/Nc2nc(C(C)(C)C)cs2)o1	CHX counter 46, Shiga inhibitor 93
C[C@@H]1CN([C@@H](C)CO)C(=O)CCCn2nncc2CO[C@@H]1CN(C)C(=O)Nc1ccc(C(C)(C)C)cc1	none (no result: CHX counter, Shiga inhibitor, SARS PLP yeast, NS1 function inh, LmPK inh)
COc1cc(OC)c(C(=O)/C=C/c2ccccc2)c(O)c1O	none
O=C(CSc1ncccn1)NCC1CCCO1 (configuration not stated)	none (no result: CHX counter, Shiga inhibitor, SARS PLP yeast, NS1 function inh, LmPK inh)
c1ccc(C2Nc3ccccc3-c3nc4ccccc4n32)cc1 (configuration not stated)	CHX counter 31
COc1ccc(-c2cccc(C(=O)N3CCOCC3)c2)cc1	CHX counter 30, Shiga inhibitor 57
O=S(=O)(Nc1cccc(-c2ccc(N3CCOCC3)nn2)c1)c1ccc(F)c(C(F)(F)F)c1	none (no result: CHX counter, Shiga inhibitor, SARS PLP yeast, NS1 function inh, LmPK inh)
CC(C)CSc1ncnc2c1oc1nc3c(cc12)COC(C)(C)C3	none
N/C(=N\OC(=O)C1CCCCC1)c1ccncc1	CHX counter 11, Shiga inhibitor 30
Cc1nc2oc3ccc(F)cc3c(=O)c2cc1C(=O)NC(C)(C)C	CHX counter 41, Shiga inhibitor 128
O=C(COc1ccc(Cl)cc1)Nc1ccc(Cl)cc1C(=O)c1ccccc1	none (no result: CHX counter, Shiga inhibitor, SARS PLP yeast, NS1 function inh, LmPK inh)
O=C1c2ccccc2-c2cccc3cccc1c23	none (no result: CHX counter, Shiga inhibitor, SARS PLP yeast, NS1 function inh, LmPK inh)
CCC1CCc2nc3sc(C(=O)Nc4ccc(F)cc4F)c(N)c3cc2C1 (configuration not stated)	none (no result: CHX counter, Shiga inhibitor, SARS PLP yeast, NS1 function inh, LmPK inh)
CCCOc1ccc(C(=O)N(Cc2cccs2)c2ccc(C)cc2)cc1	none (no result: CHX counter, Shiga inhibitor, SARS PLP yeast, NS1 function inh, LmPK inh)
CCOc1ccc(NC(=O)CN(C)C(=O)CN2C(=O)c3ccc([N+](=O)[O-])cc3C2=O)cc1OCC	none (no result: CHX counter, Shiga inhibitor, NS1 function inh, LmPK inh)
O=C1OC(c2ccccc2)=C/C1=C/N1CCCCC1	CHX counter 38, Shiga inhibitor 126
CC(=O)c1ccc(OCc2cc(C(=O)N(C)C3CCOC3)no2)cc1 (configuration not stated)	none
Cc1cc(NC(=O)COc2cccc(Oc3ccccc3)c2)no1	none
O=C(CCNC(=O)c1ccccc1Cl)Nc1nc2ccccc2s1	CHX counter 37, Shiga inhibitor 143 (no result: NS1 function inh)
COc1ccc2cc(-c3cc(C(=O)OCC(=O)Nc4c(C)n(C)n(-c5ccccc5)c4=O)c4ccccc4n3)ccc2c1	CHX counter 31, Shiga inhibitor 53
O=C(CCCc1ccccc1)NCCc1ccccc1	CHX counter 44.8, Shiga inhibitor 84.4
CCN(CC)Cc1c(O)ccc2c1O/C(=C\C=C\c1ccccc1)C2=O	CHX counter 16, Shiga inhibitor 106
O=C(NCc1ccccc1)c1ccc([N+](=O)[O-])cc1	none (no result: CHX counter, Shiga inhibitor, SARS PLP yeast, NS1 function inh, LmPK inh)
COc1ccc(NC(=O)N2CCCC(c3nc(-c4ccc(C(C)C)cc4)no3)C2)cc1 (configuration not stated)	CHX counter 32
COc1ccccc1-n1c(SCC(=O)NC2CC2)nc2ccccc2c1=O	none (no result: CHX counter, Shiga inhibitor, NS1 function inh, LmPK inh)
CN1CCN(CC#CCOc2ccc(Cl)cc2)CC1	CHX counter 21 (no result: Shiga inhibitor)
O=C(O)c1ccc(N/N=C/c2cn(Cc3ccc(F)cc3)c3ccccc23)cc1	CHX counter 29, Shiga inhibitor 70
COC(=O)c1cc(NC(=O)c2cc3c(-c4ccccc4F)nn(C)c3s2)cc(C(=O)OC)c1	none (no result: CHX counter, Shiga inhibitor, SARS PLP yeast, NS1 function inh, LmPK inh)
Cc1ccnc(NC(=O)c2cccc(NC(=O)c3ccc(Cl)cc3)c2)c1	none (no result: CHX counter, Shiga inhibitor, SARS PLP yeast, NS1 function inh, LmPK inh)
COc1ccc(NC(=O)c2cc(C3CC3)on2)c(OC)c1	CHX counter 33, Shiga inhibitor 47, NS1 function inh inconclusive
Cc1ccc(Cn2c(C3CCCN3c3nc(-c4ccc(F)cc4)cs3)nc3cc(C(F)(F)F)ccc32)cc1 (configuration not stated)	none (no result: CHX counter, Shiga inhibitor, SARS PLP yeast, NS1 function inh, LmPK inh)
O=C(CSc1ncc2c(n1)-c1ccc(Cl)cc1N(Cc1ccccc1)S2(=O)=O)Nc1ccccc1C(F)(F)F	none (no result: CHX counter, Shiga inhibitor, SARS PLP yeast, NS1 function inh, LmPK inh)
CSc1nnc2c(n1)c(C)nn2-c1cccc(C)c1	CHX counter 20, Shiga inhibitor 36
COc1ccc(N2CCC(CNC(=O)Nc3ccc(Cl)cc3)C2)cc1 (configuration not stated)	CHX counter 14 (no result: NS1 function inh)
COc1ccc2c(CN3CC=C(c4ccccc4)CC3)cc(=O)oc2c1	CHX counter 29, TbPYK inhibitor inconclusive (no result: NS1 function inh)
COc1cc(OC)c(/C=N/n2c(C3CCCCC3)n[nH]c2=S)c(OC)c1	TbPYK inhibitor 8.91µM, LmPK inh inconclusive
CC1CCN(c2nc3ccc(C(=O)N4CCN(Cc5ccccc5)CC4)cc3s2)CC1	CHX counter 52, Shiga inhibitor 85
Cc1ccc2c(c1)N(C(=O)N1CCC(C(=O)NC3CCCCCC3)CC1)CCO2	none (no result: CHX counter, Shiga inhibitor, SARS PLP yeast, NS1 function inh, LmPK inh)
CC(Cl)OC(=O)Nc1cccc2cccnc12 (configuration not stated)	none (no result: SARS PLP yeast, TbPYK inhibitor, NS1 function inh, LmPK inh)
CN(C)c1ccc(/C=N/NC(=O)c2ccnn2C)cc1	CHX counter 24, Shiga inhibitor 58, TbPYK inhibitor inconclusive, LmPK inh 8.9µM
COCC(=O)n1nc(-c2ccc(C)cc2)nc1NCc1ccc(F)cc1	CHX counter 12.2, Shiga inhibitor 86.1 (no result: NS1 function inh)
Cc1c(C(=O)N(C)C)sc2c1c(=O)n(-c1ccccc1C(F)(F)F)c(=O)n2Cc1ccccc1C#N	none (no result: CHX counter, Shiga inhibitor, SARS PLP yeast, NS1 function inh, LmPK inh)
CCOC(=O)c1sc(=NC(=O)c2ccccc2Br)n(C)c1C	CHX counter 30, Shiga inhibitor 87
C[C@H]1CN([C@@H](C)CO)C(=O)CCCn2nncc2CO[C@H]1CN(C)C(=O)Nc1cccc2ccccc12	none (no result: CHX counter, Shiga inhibitor, SARS PLP yeast, NS1 function inh, LmPK inh)
Cc1cc(C)cc(C(=O)Nc2nc3ccccc3[nH]2)c1	CHX counter 35, Shiga inhibitor 121
Cc1nc(NC(=O)/C=C/c2ccc(C(C)(C)C)cc2)sc1C(=O)N(C)C	none
CCC(=O)n1nc(-c2cccnc2)nc1NCc1ccc(F)cc1	none (no result: NS1 function inh)
O=C(COc1cccc(NC(=O)c2cccs2)c1)c1ccc(F)cc1	Shiga inhibitor active

Bioassay records as filed in PubChem BioAssay.
